# Compounds without any hit were thinned out: in the full panel of roughly 79,000, 15% have a hit. A number with no mark means an inactive call. Calls of active or inactive are those of the source. No stated cut-off is given here; in the data, active means growth inhibition above about 70%; inactive means the rest.
# Legend:
# [1] = NCI Yeast Anticancer Drug Screen. Data for the rad52 strain (AID 147);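 further: 0% = growth of vehicle-treated control cultures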; conditions: S. cerevisiae rad52 mutant growth inhibition, active compounds read high
# How it was run: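 Genetically altered yeast (DNA damage repair defect) treated with compound; inhibition calculated relative to vehicle.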
# [2] = NCI Yeast Anticancer Drug Screen. Data for the rad50EPP+ strain (AID 151);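 further: 0% = growth of vehicle-treated control cultures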; conditions: S. cerevisiae rad50 mutant strain, active compounds read high
# How it was run: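 Strain rad50EPP+; compound exposure; % growth inhibition vs vehicle.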
# [3] = NCI Yeast Anticancer Drug Screen. Data for the mgt1 strain (AID 153); conditions: S. cerevisiae mgt1 mutant growth inhibition, active compounds read high
# How it was run: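 Read-out: yeast growth inhibition vs vehicle control. Strain mgt1, drawn from a panel altered in DNA damage repair or cell cycle control.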
# [4] = NCI Yeast Anticancer Drug Screen. Data for the rad50 strain (AID 155);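 further: 0% = growth of vehicle-only cultures of the same strain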; conditions: S. cerevisiae rad50 strain growth inhibition, active compounds read high
# How it was run: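 Cells are treated with compound, grown, and their growth is then scored against vehicle-only cultures of the same repair-deficient yeast strain.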
# [5] = NCI Yeast Anticancer Drug Screen. Data for the mec2-1 strain (AID 157); conditions: S. cerevisiae mec2-1 strain, active compounds read high
# How it was run: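 Cells of the genetically defined mec2-1 yeast strain are incubated with test compound. Inhibition of growth is calculated against vehicle-treated controls.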
# [6] = NCI Yeast Anticancer Drug Screen. Data for the rad14 strain (AID 159);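 further: 0% = growth of vehicle-treated control cultures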; conditions: S. cerevisiae rad14 strain growth inhibition, active compounds read high
# How it was run: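 Readout: yeast growth inhibition, referenced to vehicle-only cultures. Strain bears a defined alteration in DNA damage repair.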
# [7] = NCI Yeast Anticancer Drug Screen. Data for the sgs1 mgt1 strain (AID 161);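 further: 0% = growth of cultures given vehicle only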; conditions: S. cerevisiae sgs1 mgt1 strain, active compounds read high
# How it was run: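 Genetically altered yeast, compound exposure, growth inhibition relative to vehicle.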
# [8] = NCI Yeast Anticancer Drug Screen. Data for the CLN2oe strain (AID 163);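 further: 0% = growth of vehicle-only control cultures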; conditions: S. cerevisiae CLN2oe strain, active compounds read high
# How it was run: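 Strain altered in cell-cycle control, incubated with compound; growth compared to solvent-treated controls.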
# [9] = NCI Yeast Anticancer Drug Screen. Data for the cln2 rad14 strain (AID 165);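 further: 0% = growth equal to vehicle treated cultures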; conditions: S. cerevisiae cln2 rad14 strain, active compounds read high
# How it was run: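 The screen exposed genetically defined yeast (cln2 rad14) to test compounds and scored growth inhibition relative to vehicle-treated controls.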
# [10] = NCI Yeast Anticancer Drug Screen. Data for the bub3 strain (AID 167); conditions: S. cerevisiae bub3 mutant strain, active compounds read high
# How it was run: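 Part of a panel of yeast mutants defective in DNA damage repair or cell cycle regulation. Each strain is grown with compound, and inhibition is calculated relative to solvent-treated cultures.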
# [11] = NCI Yeast Anticancer Drug Screen. Data for the wt2 strain (AID 169);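 further: 0% = growth of vehicle-treated yeast cultures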; conditions: S. cerevisiae wt2 strain growth inhibition, active compounds read high
# How it was run: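 Steps: yeast strain treated with compound; growth recorded; inhibition calculated relative to cultures given vehicle alone.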
# [12] = NCI Yeast Anticancer Drug Screen. Data for the mlh1 strain (AID 171);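 further: 0% = growth of vehicle-treated control cultures of the same strain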; conditions: S. cerevisiae mlh1 strain growth inhibition, active compounds read high
# How it was run: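 Yeast screen: mutant strain plus compound, growth scored against vehicle control wells.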
# [13] = NCI Yeast Anticancer Drug Screen. Data for the sgs1 strain (AID 173);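 further: 0% = growth of vehicle-only control cultures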; conditions: S. cerevisiae sgs1 mutant, active compounds read high
# How it was run: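 Inhibition of yeast growth served as the measure. The mutant strain was treated with each compound, and growth was normalised to cultures receiving vehicle alone.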
# [14] = NCI Yeast Anticancer Drug Screen. Data for the mlh1 rad18 strain (AID 175); conditions: S. cerevisiae mlh1 rad18 strain growth inhibition, active compounds read high
# How it was run: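 Compound-treated yeast growth, normalised to vehicle controls. Strain bears defined DNA repair mutations.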
# [15] = NCI Yeast Anticancer Drug Screen. Data for the rad18 strain (AID 177); conditions: S. cerevisiae rad18 mutant growth inhibition, active compounds read high
# How it was run: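 Inhibition values reflect reduced yeast growth compared with vehicle-treated controls, using a strain engineered with a DNA damage repair defect.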
# [16] = NCI Yeast Anticancer Drug Screen. Data for the wt1 strain (AID 149);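 further: 0% = growth of vehicle-treated wt1 cultures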; conditions: S. cerevisiae wt1 strain (SPY 50644) growth inhibition, active compounds read high
# How it was run: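 The wt1 strain was treated with compounds, and growth was compared with vehicle-treated cultures to give inhibition.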
# [17] = at 5.0 µM (retest, dose inferred, filed as 0.5)
# [18] = at 50.0 µM (retest, dose inferred, filed as 5.0)
smiles,measurement,setting,value
COc1ccc(NC(=O)CC2SC(=Nc3ccccc3C)NC2=O)c([N+](=O)[O-])c1 (stereo unspecified),growth inhibition,[1]; at 1.2 µM,0%
same,growth inhibition,[1]; at 3.7 µM,-2%
same,growth inhibition,[1]; at 11.0 µM,2%
same,growth inhibition,[1]; at 33.0 µM,13%
same,growth inhibition,[1]; at 100.0 µM,75% (active)
same,growth inhibition,[2]; at 1.2 µM,-2%
same,growth inhibition,[2]; at 3.7 µM,-2%
same,growth inhibition,[2]; at 11.0 µM,1%
same,growth inhibition,[2]; at 33.0 µM,28%
same,growth inhibition,[2]; at 100.0 µM,80% (active)
same,growth inhibition,[3]; at 1.2 µM,-2%
same,growth inhibition,[3]; at 3.7 µM,1%
same,growth inhibition,[3]; at 11.0 µM,1%
same,growth inhibition,[3]; at 33.0 µM,12%
same,growth inhibition,[3]; at 100.0 µM,99% (active)
same,growth inhibition,[4]; at 1.2 µM,1%
same,growth inhibition,[4]; at 3.7 µM,-44%
same,growth inhibition,[4]; [17],0%
same,growth inhibition,[4]; at 11.0 µM,26%
same,growth inhibition,[4]; at 33.0 µM,18%
same,growth inhibition,[4]; [18],69%
same,growth inhibition,[4]; at 50.0 µM,56.7%
same,growth inhibition,[4]; at 100.0 µM,98% (active)
same,growth inhibition,[5]; at 1.2 µM,1%
same,growth inhibition,[5]; at 3.7 µM,1%
same,growth inhibition,[5]; [17],-17%
same,growth inhibition,[5]; at 11.0 µM,4%
same,growth inhibition,[5]; at 33.0 µM,15%
same,growth inhibition,[5]; [18],66%
same,growth inhibition,[5]; at 50.0 µM,72.2% (active)
same,growth inhibition,[5]; at 100.0 µM,97% (active)
same,growth inhibition,[6]; at 1.2 µM,-2%
same,growth inhibition,[6]; at 3.7 µM,-2%
same,growth inhibition,[6]; at 11.0 µM,1%
same,growth inhibition,[6]; at 33.0 µM,10%
same,growth inhibition,[6]; at 100.0 µM,97% (active)
same,growth inhibition,[7]; [17],2%
same,growth inhibition,[7]; [18],74% (active)
same,growth inhibition,[7]; at 50.0 µM,72.9% (active)
same,growth inhibition,[8]; at 1.2 µM,0%
same,growth inhibition,[8]; at 3.7 µM,-4%
same,growth inhibition,[8]; at 11.0 µM,0%
same,growth inhibition,[8]; at 33.0 µM,-6%
same,growth inhibition,[8]; at 100.0 µM,16%
same,growth inhibition,[9]; [17],-2%
same,growth inhibition,[9]; [18],22%
same,growth inhibition,[9]; at 50.0 µM,32.2%
same,growth inhibition,[10]; at 1.2 µM,2%
same,growth inhibition,[10]; at 3.7 µM,-1%
same,growth inhibition,[10]; [17],-8%
same,growth inhibition,[10]; at 11.0 µM,-5%
same,growth inhibition,[10]; at 33.0 µM,6%
same,growth inhibition,[10]; [18],71% (active)
same,growth inhibition,[10]; at 50.0 µM,34.7%
same,growth inhibition,[10]; at 100.0 µM,97% (active)
same,growth inhibition,[11]; at 1.2 µM,-1%
same,growth inhibition,[11]; at 3.7 µM,7%
same,growth inhibition,[11]; at 11.0 µM,1%
same,growth inhibition,[11]; at 33.0 µM,11%
same,growth inhibition,[11]; at 100.0 µM,92% (active)
same,growth inhibition,[12]; at 1.2 µM,0%
same,growth inhibition,[12]; at 3.7 µM,-1%
same,growth inhibition,[12]; at 11.0 µM,0%
same,growth inhibition,[12]; at 33.0 µM,11%
same,growth inhibition,[12]; at 100.0 µM,99% (active)
same,growth inhibition,[13]; at 1.2 µM,-2%
same,growth inhibition,[13]; at 3.7 µM,1%
same,growth inhibition,[13]; at 11.0 µM,9%
same,growth inhibition,[13]; at 33.0 µM,37%
same,growth inhibition,[13]; at 100.0 µM,99% (active)
same,growth inhibition,[14]; [17],-1%
same,growth inhibition,[14]; [18],53%
same,growth inhibition,[14]; at 50.0 µM,74% (active)
same,growth inhibition,[15]; at 1.2 µM,-1%
same,growth inhibition,[15]; at 3.7 µM,4%
same,growth inhibition,[15]; at 11.0 µM,6%
same,growth inhibition,[15]; at 33.0 µM,41%
same,growth inhibition,[15]; at 100.0 µM,98% (active)
CC1CC[C@]2(C(=O)O)CCC3(C)C(=CC(=O)C4[C@@]5(C)CCC(=O)C(C)(C)C5CC[C@]43C)[C@@H]2[C@H]1C (stereo partly specified),growth inhibition,[1]; at 1.2 µM,29%
same,growth inhibition,[1]; at 3.7 µM,43%
same,growth inhibition,[1]; at 11.0 µM,91% (active)
same,growth inhibition,[1]; at 33.0 µM,98% (active)
same,growth inhibition,[1]; at 100.0 µM,97% (active)
same,growth inhibition,[16]; at 1.2 µM,9%
same,growth inhibition,[16]; at 3.7 µM,20%
same,growth inhibition,[16]; at 11.0 µM,93% (active)
same,growth inhibition,[16]; at 33.0 µM,98% (active)
same,growth inhibition,[16]; at 100.0 µM,97% (active)
same,growth inhibition,[3]; at 1.2 µM,4%
same,growth inhibition,[3]; at 3.7 µM,9%
same,growth inhibition,[3]; at 11.0 µM,88% (active)
same,growth inhibition,[3]; at 33.0 µM,97% (active)
same,growth inhibition,[3]; at 100.0 µM,97% (active)
same,growth inhibition,[4]; at 1.2 µM,20%
same,growth inhibition,[4]; at 3.7 µM,46%
same,growth inhibition,[4]; [17],4%
same,growth inhibition,[4]; at 11.0 µM,92% (active)
same,growth inhibition,[4]; at 33.0 µM,98% (active)
same,growth inhibition,[4]; [18],97% (active)
same,growth inhibition,[4]; at 50.0 µM,90.8% (active)
same,growth inhibition,[4]; at 100.0 µM,97% (active)
same,growth inhibition,[5]; at 1.2 µM,-2%
same,growth inhibition,[5]; at 3.7 µM,38%
same,growth inhibition,[5]; [17],26%
same,growth inhibition,[5]; at 11.0 µM,88% (active)
same,growth inhibition,[5]; at 33.0 µM,95% (active)
same,growth inhibition,[5]; [18],97% (active)
same,growth inhibition,[5]; at 50.0 µM,91.5% (active)
same,growth inhibition,[5]; at 100.0 µM,95% (active)
same,growth inhibition,[6]; at 1.2 µM,-19%
same,growth inhibition,[6]; at 3.7 µM,-13%
same,growth inhibition,[6]; at 11.0 µM,77% (active)
same,growth inhibition,[6]; at 33.0 µM,95% (active)
same,growth inhibition,[6]; at 100.0 µM,96% (active)
same,growth inhibition,[7]; [17],7%
same,growth inhibition,[7]; [18],96% (active)
same,growth inhibition,[7]; at 50.0 µM,89.8% (active)
same,growth inhibition,[8]; at 1.2 µM,1%
same,growth inhibition,[8]; at 3.7 µM,37%
same,growth inhibition,[8]; at 11.0 µM,92% (active)
same,growth inhibition,[8]; at 33.0 µM,97% (active)
same,growth inhibition,[8]; at 100.0 µM,97% (active)
same,growth inhibition,[9]; [17],65%
same,growth inhibition,[9]; [18],98% (active)
same,growth inhibition,[9]; at 50.0 µM,90.7% (active)
same,growth inhibition,[10]; at 1.2 µM,12%
same,growth inhibition,[10]; at 3.7 µM,29%
same,growth inhibition,[10]; [17],58%
same,growth inhibition,[10]; at 11.0 µM,88% (active)
same,growth inhibition,[10]; at 33.0 µM,96% (active)
same,growth inhibition,[10]; [18],97% (active)
same,growth inhibition,[10]; at 50.0 µM,91.7% (active)
same,growth inhibition,[10]; at 100.0 µM,96% (active)
same,growth inhibition,[11]; at 1.2 µM,12%
same,growth inhibition,[11]; at 3.7 µM,13%
same,growth inhibition,[11]; at 11.0 µM,88% (active)
same,growth inhibition,[11]; at 33.0 µM,98% (active)
same,growth inhibition,[11]; at 100.0 µM,97% (active)
same,growth inhibition,[12]; at 1.2 µM,14%
same,growth inhibition,[12]; at 3.7 µM,14%
same,growth inhibition,[12]; at 11.0 µM,83% (active)
same,growth inhibition,[12]; at 33.0 µM,96% (active)
same,growth inhibition,[12]; at 100.0 µM,96% (active)
same,growth inhibition,[13]; at 1.2 µM,29%
same,growth inhibition,[13]; at 3.7 µM,30%
same,growth inhibition,[13]; at 11.0 µM,91% (active)
same,growth inhibition,[13]; at 33.0 µM,98% (active)
same,growth inhibition,[13]; at 100.0 µM,97% (active)
same,growth inhibition,[14]; [17],35%
same,growth inhibition,[14]; [18],97% (active)
same,growth inhibition,[14]; at 50.0 µM,90.7% (active)
same,growth inhibition,[15]; at 1.2 µM,15%
same,growth inhibition,[15]; at 3.7 µM,34%
same,growth inhibition,[15]; at 11.0 µM,93% (active)
same,growth inhibition,[15]; at 33.0 µM,97% (active)
same,growth inhibition,[15]; at 100.0 µM,97% (active)

# Source: PubChem BioAssay (NCI)
